Screens: PubChem, National Center for Advancing Translational Sciences (NCATS)
Methyltransferases = Primary Screen for Target Class Profiling of Small Molecule Inhibitors of Methyltransferases; purified enzyme, MTase-Glo SAH luminescence; hits give low values; 3.9% of 25,000 active; calls only at 40 µM; call rule not given here
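Each enzyme was assayed with SAM and its substrate. SAH formation detected by MTase-Glo luminescence; single-point 40 uM screen[…].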
The depositor's hits bear a star; i = inactive; + = active, no number; ! = a repeat was not active. This is one part of a sample in which hits are shown more often than they occur. % is set by controls: 0 for no effect and ±100 for the full control effect.

SMILES	Methyltransferases
COc1cc2c(cc1OC)N1C(=O)C[C@]34C=CCN5CC[C@@H]2[C@@H](CC3)[C@]514	+
COc1cccc(N2C(=O)c3cc4sccc4n3CC2(C)C(=O)NC2CCC(C)CC2)c1 (configuration not stated)	i
COc1ccc(-c2cc3n(n2)CC(C)(C(=O)NCc2ccccc2OC)N(c2cccc(OC)c2)C3=O)cc1 (configuration not stated)	i
O=C(CCc1nnc2n(Cc3ccc(Cl)cc3)c(=O)c3ccccc3n12)N1CCC(Cc2ccccc2)CC1	i
CCCCN1C(=O)c2cc(C(=O)NCCc3ccc(OCC)cc3)nn2CC1(C)C(=O)NC1CCCC1 (configuration not stated)	i
Cc1ccc(N2C(=O)c3nc4ccccc4n3CC2(C)C(=O)NC2CCCCC2C)cc1 (configuration not stated)	i
Fc1cccc(-c2nnn3c2nc(NCc2ccc4c(c2)OCO4)c2cc(Cl)ccc23)c1	i
CCOc1ccccc1C(=O)N1CCC(c2n[nH]c(=O)n2Cc2ccc(OC)cc2)CC1	i
CC1=C2C3OC(=O)C(C)C3(O)CCC2(C)CCC1 (configuration not stated)	i
COC(=O)Cn1c(=O)oc2cc(S(=O)(=O)NCCN3CCOCC3)ccc21	i
O=C(CSc1nnc2n(Cc3ccccc3)c(=O)c3ccccc3n12)Nc1ccc(Cl)cc1	i
c1ccc(-c2nnn3c2nc(N2CCc4ccccc4C2)c2ccccc23)cc1	i
Cc1ccc(Cn2c(=O)c3ccccc3n3c(=O)n(Cc4ccccc4F)nc23)cc1	i
Cc1cccc(C2c3cccn3-c3sc4c(c3CN2C(=O)Nc2ccccc2)CCCC4)c1 (configuration not stated)	i
O=C(CSc1nnc2[nH]c(=O)c(-c3ccc(Cl)cc3)nn12)Nc1cccc(F)c1	i
COc1cccc(CN2C(=O)c3ccc(-c4ccco4)n3CC2(C)C(=O)NCc2ccccc2)c1OC (configuration not stated)	i
NCC(O)c1ccc(O)c(O)c1 (configuration not stated)	+
O=C(Nc1ccccc1)N1CCC(Cc2cnc3ccccc3c2)CC1	i
Cc1ccc2c(c1)c1c(n2CCc2ccc(C)nc2)CCN(C)C1	+
CCOc1ccc(NC(=O)N2CCn3c(C)ccc3C2CC)cc1 (configuration not stated)	i
Cc1nn(C)c(=O)n1C1CCN(C(=O)c2ccco2)CC1	i
Fc1ccc(N2CCCCC2)c(NC(=S)c2ccncc2)c1	+
Cn1c(C(=O)Nc2ccc3c(c2)OCO3)cc2c1CCN(Cc1cccc(F)c1)C2	i
COc1ccc(OC)c(CNC(=O)Cn2ccc3cc(S(=O)(=O)N4CCCC4)ccc32)c1	i
CCC1c2ccc(C)n2CCN1C(=O)Nc1ccc(Br)cc1F (configuration not stated)	i
SMILES	Methyltransferases
COc1cccc(CNC(=O)CCc2nnc3n(Cc4ccc(F)cc4)c(=O)c4ccccc4n23)c1	i
Cc1cc2c(cc1CC(=O)c1sccc1S(=O)(=O)Nc1onc(C)c1Cl)OCO2	+!
Cc1ccc2nc(N)[nH]c(=O)c2c1Sc1ccncc1	+
COc1ccc(N2CCN(c3nc(C(=O)NCc4cccc(C)c4)cs3)CC2)cc1	i
O=c1[nH]c2ccc(S(=O)(=O)NCCC3=CCCCC3)cc2[nH]1	i
CC1CCCN(c2nc3c(-c4ccccc4)nnn3c3ccccc23)C1 (configuration not stated)	i
CCOc1cc(OCC)c2c(-c3ccccc3)cc(=O)oc2c1	+
Cc1ccc(N2C(=O)CSc3c(c4ccccc4n3C)C2C(=O)NCCC(C)C)cc1C (configuration not stated)	i
COc1nccnc1-c1cc(NCCN(C)C)nc2[nH]ccc12	i
Cc1ccc(CN2C(=O)c3ccc(-c4ccco4)n3CC2(C)C(=O)NC2CCCC2)cc1 (configuration not stated)	i
Cc1ccc(NC(=O)CSc2nnc3n(CC(C)C)c(=O)c4ccccc4n23)cc1C	i
C=C(C)C(=O)OC1CC(CO)CCC/C(CO)=C/C2OC(=O)C(=C)C21 (configuration not stated)	i
Oc1ccc(CC2NCCc3cc(O)c(O)cc32)cc1 (configuration not stated)	i
COc1ccc(/C=C/C(=O)Nc2ccccc2C(=O)O)cc1OC	i
